This is an account of results in the supplement of paper PMC6555819.

The test system of this experiment is VDR:RXRa (NR concentration 270 nM, RXRa partner concentration 90 nM). As to the kind of experiment: PBM binding z-score (relative to random genomic background probes); higher = stronger binding; sequences stand for … in GC…GCGATTGACAGCGTAGAATGAAGG
The method, then:
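Protein-binding microarray (Agilent 4x180K custom design, double-stranded 60-nt probes: 5' GC cap, 34-nt variable region, 24-nt constant primer region; full probe sequence given). Purified or IVT nuclear receptor:RXRα heterodimers (3:1 NR:RXRα, mostly 270:90 nM) or homodimers were incubated for 1 h in PBS with 2% milk and no ligand, then detected with Alexa488 antibodies. Fluorescence from o1-orientation probes (~5 replicates averaged) was converted to z-scores against 500 random hg19 background probes. Variable regions are seed direct-repeat (DR0–DR5) sites, all their single-nucleotide variants and half-site ablations.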
The sequence TCGAGTAGGCTACGGGGGCATTCAGGGATGAAGA had a PBM binding z-score of 2.2. With CAAACTAGGTCAAAGGTCAAAGACGAGCCAACCA, the PBM binding z-score turned out to be 6.69. With CCAGACAGGTGAAAGGTCACTCAGTCTGGTACGC the figure was 5.03.

Sequence AGTCAAAGTTCACTAGGCAACGTAAGATTCAGCT came in with a PBM binding z-score of 3.13. For ATCGTAAGGTCGTGAGGTGAGTATACAGAAAGGC, the PBM binding z-score is 2.8.

The sequence CCTAGCAGACCAATCTGGGTCACTCAAGGCTTGA returned a PBM binding z-score of 0.199. With TAGCATAGGTCATGCGGGCCAGTATAGTGTCGGC the figure was 4.32. Regarding CCGAGTAGGTTACGAGGGGGCAATCAGTGCGAAT, the PBM binding z-score amounted to 4.72. Take CGAACTGGGTCACCAGGACAGTGAAGAGGTTGGA: the PBM binding z-score was found to be 2.13. In turn, CCGAGTAGGTTACGAGGGGGCATTGAGTGCGAAT gave a PBM binding z-score of 6.16. With ATATGTAGCTTAAGGGTCATTCAGGTTGGTTCGC the figure was 5.26; with CGAACTAGGTCAGAGGACAGTGAAAGGCGACGTA, 0.161.

Consider TCTAGTTGGTTACGGAGGTCACACACGACGGGTA, for which the PBM binding z-score turned out to be 4.27.

Take ATCGAACGGTCGACGAGGTGAGTATACACCGTTT: the PBM binding z-score worked out at 0.299. Turning to CTATGTAGGTTAAGGGGGTCATTCAATTTGAAAG, the PBM binding z-score amounted to 7.18.

Consider CGAACTAGGTTAAAGGACAGTGAAAGGCGACGTA, for which the PBM binding z-score was -0.216. Next, CGAACTAGGTCACCAGGACACTGAAGAGGTTGGA: 2.56; AAATGTAGGTTAGGGTCATTCAGAAAGTAGGGAA: 4.55. Sequence ATCGAAAGGTCGTGAGGTGTGTATACAGAAAGGC returned a PBM binding z-score of 4.55.

In turn, ATCGAAAGGTCGTGAGGTGACTATACAGAAAGGC showed a PBM binding z-score of 3.64. Next, ATATGTAGGTTAGGGTCATTGAGAAAGTAGGGAA: 4.27; CCGAGTAGGTTACGAGGGGGTATTCAGTGCGAAT: 2.95; ATCTGTAGGTTATCGGGTCATTCAGTTTGCGCAT: 5.17.

For ATATGTAGGTTAGAGTCATTCAGAAAGTAGGGAA, the PBM binding z-score was found to be 0.295.

Regarding CCTGCTAGTTCATGGTCAGCTAATCTACAGTATG, the PBM binding z-score was 0.708. Next, TTACCAAGGTGAAAGGTCATTGATGCACGCCTTG: 5.41. Sequence ATCTCTAGGTTAAAGTTCAGTGAATCCCGAGGAT yielded a PBM binding z-score of 2.76.

Consider TCTCGGAGGACACGAAAGGTCAGAACTCGACATC, for which the PBM binding z-score came out at 3.19. With CTATGTAGGTTAAGGGGGTCATTCAGTTTGAAAG the figure was 7.57; with CGATGTAGGTTAAGGGGGTCATTCAGTTTGAAAG, 7.68.

Consider CGTCCAAGGTCATGGGAGGTCAGTGAAGACAGAT, for which the PBM binding z-score came out at 7.07. With CCTAGCAGGCCAGGGTCACCCAAGCATTTCGCTT the figure was 2.96.

The sequence CAAGCTAGGTCAAAGGTCAAAGTCGAGCCAACCA displayed a PBM binding z-score of 6.9. Next, CTATCTAGGTTAAGGGGGTCATTCAGTTTGAAAG: 7.51.

For TAGCCTAGGTCATGCGGGCCAGTATAGTGTCGGC, the PBM binding z-score was determined as 2.89. Next, CGTCAAAGTTAAAGGTAACGTAACAGAAAGCAGC: 0.291; AATTCAGGGTCACTAGGCCAGAGTAGGTACGAAT: 4.79; ATCGAAAGGTCGAAGGTCAGTATACCCACCCGAA: 4.35. Turning to CGAACTAGGTCAAAGGGCAGTGAAAGGCGACGTA, the PBM binding z-score is 2.63. Next, CTTAGTTGGTCAAGGTCACACACGCTATAGGTAC: 4.52.
